# Most compounds without a hit are left out; they make up all but 3.3% or so of the library.
# KinaseGlo FLuc = Counterscreen for Luciferase (Kinase-Glo TM) Inhibition. Luciferin 4-monooxygenase (Photuris pensylvanica), Q27757. Potency, µM (series often up to 38.3 µM), inactives show at the top dose activity change, negative = inhibition, usual class: inhibitors. Kinase-Glo luciferase, ATP luminescence, 8 min. 0.28% of 200,000 active; also: nearly all actives have a fitted effect of over 60% in size
#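 Light output from Kinase-Glo luciferase with luciferin and 10 uM ATP in 50 mM imidazole pH 7.2, KCl, MgCl2, Tween 20, BSA; compound pin-delivered, 8-min ambient incubation, then luminescence read.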
# Tau ThT inhib = qHTS for Inhibitors of Tau Fibril Formation, Thioflavin T Binding. Potency, µM (series often up to 57.4 µM), inactives show at the top dose activity, negative = inhibition, actives largely listed as inhibitors. Microtubule-associated protein tau (Homo sapiens), P10636. recombinant tau K18 P301L, heparin-induced fibrillization, ThT fluorescence. 2.1% of 270,000 active; also: nearly all actives have a fitted effect of over 55% in size
# Target sequence (P10636 561-689 P618L limits assumed): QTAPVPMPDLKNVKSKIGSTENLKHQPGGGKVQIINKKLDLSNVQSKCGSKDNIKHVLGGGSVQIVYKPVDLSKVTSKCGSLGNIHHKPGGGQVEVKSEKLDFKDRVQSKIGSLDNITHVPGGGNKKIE
#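 In this qHTS, human K18 P301L tau is incubated with compound and heparin for 6 hr at 37 C, and Thioflavin T fluorescence then reports fibril load.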
# NPSR antag = qHTS Assay for Antagonists of the Neuropeptide S Receptor: cAMP Signal Transduction. Potency, µM (top dose mostly 38.3 µM), without a hit: at the highest dose activity change, negative = inhibition, actives largely listed as inhibitors. AID 1461, 2008. CHO-NPSR cells, cAMP TR-FRET, antagonist mode. 1% of 220,000 active; also: nearly all actives have a fitted effect of over 50% in size
# Target sequence (Q6W5P4 whole entry, looked up): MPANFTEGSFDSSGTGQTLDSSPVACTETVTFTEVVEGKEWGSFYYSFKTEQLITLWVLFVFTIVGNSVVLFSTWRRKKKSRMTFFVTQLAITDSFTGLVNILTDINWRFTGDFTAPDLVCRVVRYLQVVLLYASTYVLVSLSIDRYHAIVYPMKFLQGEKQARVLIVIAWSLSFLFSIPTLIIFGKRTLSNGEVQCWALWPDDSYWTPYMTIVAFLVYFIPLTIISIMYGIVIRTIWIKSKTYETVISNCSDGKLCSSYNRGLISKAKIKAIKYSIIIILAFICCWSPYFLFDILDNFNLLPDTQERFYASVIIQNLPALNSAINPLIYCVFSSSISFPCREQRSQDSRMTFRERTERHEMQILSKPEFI
# Tau fibril FP = qHTS for Inhibitors of Tau Fibril Formation, Fluorescence Polarization | AID 1468, 2008 | 0.39% of 280,000 active | Potency, µM (doses to about 57.7 µM), for the others: top-dose activity, negative = inhibition, actives largely listed as inhibitors | K18 P301L tau heparin fibrillization, Alexa594 FP, 6 h; also: nearly all actives have a fitted effect of over 55% in size
#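 Human K18 P301L fragment (15 uM unlabeled plus 0.24 uM Alexa 594-labeled) in 100 mM sodium acetate pH 7 with compound, aggregation induced by 20 uM heparin for 6 hr at 37 C. ThT (30 uM) added for 1 hr, then Alexa 594 FP read.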
# Tau fluor cs = Counterscreen qHTS for Inhibitors of Tau Fibril Formation, Fluorescence Polarization | tau K18 P301L Alexa594 fluorescence, heparin fibrillization | Potency, µM (titrated, usually from 57.7 µM), for inactives: at the highest dose activity change, negative = decrease | 0.93% of 280,000 active | AID 1463, 2008; also: nearly all actives have a fitted effect of over 55% in size
#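 Human tau K18 P301L (15 uM unlabeled, 0.24 uM Alexa 594-labeled) in 100 mM sodium acetate pH 7 with 20 uM heparin, 6 hr at 37 C. ThT 30 uM added, 1 hr ambient; Alexa 594 FP and total fluorescence read at 555/632 nm.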
# The depositor's hits bear a star; ? = inconclusive; · = no result given; [ ] = another dose, or the depositor's remark. Calls follow the shape of the dose curve; as a rule, active = well fitted curve in the direction sought with a large enough effect; inconclusive = small, poorly fitted or top-dose-only effect, or another doubt; inactive = no such curve, though single readings can be large; an effect the other way counts as inactive or inconclusive. % is scaled to controls: 0 for no effect and ±100 for the full control effect; potency is read from the fitted curve at half-maximal effect.
SMILES,KinaseGlo FLuc,Tau ThT inhib,NPSR antag,Tau fibril FP,Tau fluor cs
CC(/C=C\C=C\c1ccccc1)=N\NC(=O)c1cncc(Br)c1,3%,10µM*,-44%,3%,-14%
COc1ccc(Cl)cc1NC(=O)Cn1c(=O)c(-c2ccccc2NC(C)=O)nc2ccccc21,·,4%,·,0%,9%
CC(C)OC(=O)c1sc2nc(-c3ccccc3)ccc2c1N,-5%,-10%,-1%[46.1 µM],1%,?
CCC(=O)Nc1nc(-c2ccc3c(c2)OCCO3)cs1,1%,?,-15%[46.1 µM],8%,-8%
CC(C)(C)OC(=O)N1CCC(c2c(C(=O)NC3CCCCC3)cnn2-c2cccc(F)c2)CC1,·,-7%,·,0%,-21%
O=C(NP(=O)(N1CCCC1)N1CCCC1)C1=C(N2CCOCC2)/C(=C/c2cccc([N+](=O)[O-])c2)CC1,1%,-17%,-16%,0%,-3%
O=C(/C=C/c1ccccc1)c1ccccn1,14µM*,?,-8%[46.1 µM],10%,-3%
C[C@@H]1C[C@H](OC(=O)[C@@H](O)c2ccccc2)CC(C)(C)N1C,-2%[17.1 µM],·,·,·,·
Nc1cc2nc3ccccc3oc-2cc1=O,·,7.1µM*,16%,11µM*,?
CCCc1ccc(C2C3=C(CC(C)(C)CC3=O)NC3=C2C(=O)c2ccccc23)cc1 (stereo not drawn),-5%,?,?,9%,?
CCc1cccc(NC(=O)Cn2c(=O)ccc3cc(S(=O)(=O)N4CCC(C)CC4)ccc32)c1,·,13%,·,?,-25%
CCN(Cc1ccc(OC)cc1)c1ccc(-c2nc(-c3ccncc3)no2)cc1[N+](=O)[O-],·,-1%,·,-7%,-4%
O=S(=O)(c1ccc(-c2csc(=Nc3ccc(F)cc3)n2CCCCCCO)cc1)N1CCCC1,·,-23%,·,1%,?
Cc1ccc(CSc2nnc3c(n2)OC2(Nc4ccccc4-3)C(=O)Nc3ccc(F)cc32)cc1 (stereo not drawn),-2%,28µM*,-9%[46.1 µM],?,?
CCN1CCCC1CNC(=O)c1ccc(-n2c(=O)c(=O)[nH]c3ccccc32)cc1 (stereo not drawn),-1%,·,·,·,·
Brc1ccc(-c2ccc(/C=N/Nc3nncc(-c4ccccc4)n3)o2)cc1,-3%,2µM*,8%[46.1 µM],11%,-16%
O=C(O)CN1C(=O)/C(=C/C=C/c2ccccc2)SC1=S,-1%,11µM*,-27%,-6%,-7%
COc1ccccc1C(C[N+](=O)[O-])c1c(N)n(C)c(=O)n(C)c1=O (stereo not drawn),·,·,10µM*,9%,-9%
Cc1ccc2c(c1)-c1nc(-c3ccc4c(c3)NC(=O)CO4)cc(-c3ccc(Cl)cc3)c1CO2,·,11%,·,?,-1%
Clc1nnc(N/N=C/c2ccccc2)c2ccccc12,-20%,?,-21%[46.1 µM],?,?
Nc1c(Cl)ncnc1N/N=C/c1ccc2ccccc2n1,-4%,4µM*,-46%,10%,-30%
Nc1nc(-c2ccc(Cl)cc2)c(N=Nc2ccc(S(=O)(=O)N3CCOCC3)cc2)s1,-15%,14µM*,-56%,?,11µM*[quencher]
Cc1cc(-c2nsc(=O)o2)c(S(C)(=O)=O)s1,6%,32µM*,-9%[46.1 µM],?,-13%
COc1cccc2sc(Nc3nc(-c4ccccn4)cs3)nc12,·,-14%,1µM*,-7%,-16%
CC(=O)NNc1nc(-c2ccc(C)cc2)cs1,-1%,?,17%,-4%,-16%
SMILES,KinaseGlo FLuc,Tau ThT inhib,NPSR antag,Tau fibril FP,Tau fluor cs
COc1ccc(OC)c(Nc2ccc(Nc3cc(OC)ccc3OC)nn2)c1,0%,?,-13%,?,13µM*[quencher]
Nc1c(S(=O)(=O)c2cccs2)c2nc3ccccc3nc2n1/N=C/c1cccc(O)c1,3%,0%,7.9µM*,7.9µM*,3.2µM*[quencher]
O=C(Cc1ccc(Cl)cc1)Nc1cc(S(=O)(=O)N2CCOCC2)ccc1N1CCCC1,-2%,6%,-21%,0%,-1%
Cc1ccc2[nH]c(=O)c(CN(Cc3ccccc3)C(=S)NCCCN(C)C)cc2c1,13µM*,?,8%,6%[2.34 µM],11%[2.34 µM]
O=C1N=C(N2CCOCC2)SC1=C1CCCCC1,?,-5%,-5%[46.1 µM],0%,3%
CC(=O)c1sc(N/N=C\c2ccccc2O)nc1C,-5%,?,1.6µM*,7%,?
Cc1ccnc(Nc2nc3ccccc3o2)n1,13µM*,-7%,6%[46.1 µM],-4%,1%
CCOC(=O)c1c(C)[nH]c(C)c1S(=O)(=O)N1CCC(C(=O)N2CCN(c3cccc(C)c3)C(C)C2)CC1 (stereo not drawn),·,-5%,·,11%,-6%
COc1ccccc1CC(=O)Nc1ccc2nc(Nc3cccc(Cl)c3)cc(C)c2c1,·,?,·,?,4µM*[quencher]
O=C(Nc1ccc2nc(-c3ccco3)c(-c3ccco3)nc2c1)N1CCCCCC1,-7%,7.1µM*,10µM*,14µM*,8.9µM*[quencher]
Cc1ccc(-n2c(=O)c3oc4ccccc4c3n(CC(=O)Nc3ccccc3)c2=O)cc1C,·,12%,·,?,-6%
O=C(NCC1CCCO1)c1csc(Nc2cccc3ccccc23)n1 (stereo not drawn),13µM*,-12%,-11%,3%,3%[2.34 µM]
CCCCc1cc2c(cn1)=C(OC(=O)c1cccs1)C(C)(OC(=O)CC)C(=O)C=2 (stereo not drawn),-8%[7.66 µM],-5%[11.5 µM],·,-8%[11.6 µM],-12%[11.6 µM]
Nc1nn2c(C(F)(F)F)cc(=O)[nH]c2c1N=Nc1cccc(F)c1,-1%,7.9µM*,-31%,-15%,?
Cc1ccc(-n2ncc3c(Nc4cccc(C(F)(F)F)c4)ncnc32)cc1C,·,15%,·,10µM*,?
Cc1nc2ncccn2c1-c1csc(Nc2ccccc2)n1,1%,?,3%,4%,?
N#Cc1c(NC(=O)c2ccccc2Cl)n(Cc2ccccc2)c2nc3ccccc3nc12,2%,14µM*,-9%,?,-29%
CCCC(=O)OC1=CN(Cc2ccccc2)S(=O)(=O)c2ccccc21,·,-16%,·,-1%,-26%
O=C1C(=C2SCCCS2)CC/C1=C\c1ccc(F)cc1,11µM*,1.1µM*,-9%[46.1 µM],-5%,-3%
N#CCCS(=O)(=O)c1ccccc1,-3%,1%,·,-3%,-3%
Cc1[nH]c2ccccc2c1CC#N,·,3%,6%,-3%,0%
CCN(CC)c1ccc(/C=c2\sc3nnc(-c4ccccc4Cl)n3c2=O)cc1,-8%,7.1µM*,-10%[46.1 µM],-4%,-14%
CCN(CC)S(=O)(=O)c1ccc(C(=O)NCCc2cc3c(OC)ccc(OC)c3[nH]c2=O)cc1,2%,-28%,-19%[46.1 µM],11%,-14%
